Measured values published in the supplement of paper PMC10338343.
± gives the standard deviation.

test system: MILI (PIWIL2) piRISC loaded with L1MC piRNA (26 nt); assay: pre-steady-state target cleavage rate (min^-1); guide: L1MC piRNA 5'p-UAACUAAAUACUAUGCAAGCUGUAGG; higher = faster piRNA-guided slicing of the target; settings: auxiliary factor: none (no GTSF1);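 note: 1 nM active piRISC with 0.1 nM target library at 33 °C single turnover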
Summary of the method: (§1)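 Reactions were run for 0–8 or 0–960 min at 33 °C in HEPES–potassium acetate buffer, combining 1 nM active affinity-purified piRISC with one synthetic guide, […] transcribed, DNA-blocked target RNA library and, in some cases, 500 nM GTSF1 partner protein. Sequencing of uncleaved targets followed, with normalisation to depth and to weakly complementary targets. Three trials were pooled, k3 was capped at 0.0001 min^-1, and the pre-steady-state cleavage rate was taken from a burst-and-steady-state fit.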

Sequence | pre-steady-state target cleavage rate
UCCUGGAACAGCUUGCAUAGUAUUAGUUA | 0.0037 ± 0.0023
UCCUCGCUACAGCUUGCAUAGUAUUUAGUUA | 0.00839 ± 0.0032
UCCUCCAACAGCUUGCUUAGUAUUUAGUUA | 0.0066 ± 0.0021
UCCUGGUACAGGUUGCUUAGUAUUUAGUUA | 0.0176 ± 0.0042
UCCUGCUACAGGAAGCAUAGUAUUUAGUUA | 0.00969 ± 0.0027
UCCUGCUACAGCUUCAUAGUAUUUAGUUA | 0.00508 ± 0.0025
UCCUCCUACACUUGCAUAGUAUUUAGUUA | 0.00564 ± 0.002
UCCUGCAACUGCUUGCAUAGUAUUUAGUUA | 0.00581 ± 0.0026
UCCUGCUUCAGCUUGCAUAGUAUUUAGUUA | 0.0109 ± 0.0023
UCCUCCUACAGCUUGCCUAGUAUUUAGUUA | 0.00736 ± 0.002
UCCUCGUACAGCUUGCAUAGUUUUUAGUUA | 0.00493 ± 0.0018
UCCUCGUACAGCUUGCUUAGUAUUUAGUUA | 0.00785 ± 0.0024
UCCUGCAACAGCUUGCUUAGUAUUUAGUUA | 0.00661 ± 0.0026
UCCUGCUACAGCUUGCUUUGUAUUUAGUUA | 0.00494 ± 0.0021
UCCUGGAACGAGCUUGCAUAGUAUUUAGUUA | 0.00792 ± 0.0025
UCCUGGAUCAGCUUGCAUAGUAUUUAGUUUA | 0.00718 ± 0.0026
UCCUGGAUGUGCUUGCAUAGUAUUUAGUUUA | 0.00735 ± 0.0032
UCCUGGAACAGCUUGCAUAGUAUUUAAGUUA | 0.00781 ± 0.0028
UCCUGCAAGAGCUUGCAUAGUAUUUAGUUA | 0.00624 ± 0.0028
UCCUCCAACACCUUGCAUAGUAUUUAGUUA | 0.00554 ± 0.0024

Sequence | pre-steady-state target cleavage rate
UCCUGGAACUAGCUUGCAUAGUAUUUAGUUA | 0.00841 ± 0.0027
UCCUGCUACAGCUUGGAUUGUAUUUAGUUA | 0.00506 ± 0.0023
UCCUGCUACAGCUUGCAUAGGUAUUUAGUUA | 0.00421 ± 0.0024
UCCUCCUACAGCGUGCAUAGUAUUUAGUUA | 0.00999 ± 0.003
UCCUGGAACAGACUUGCAUAGUAUUUAGUUA | 0.00682 ± 0.0024
UCCUCCUACUCCUUGCAUAGUAUUUAGUAA | 0.00285 ± 0.0024
UCCUGCUACAGCGUUGCAUAGUAUUUAGUUA | 0.01 ± 0.0033
UCCUGGAUGAGCCUGCAUAGUAUUUAGUUA | 0.00748 ± 0.0033
UCCUGGAUCACGCUUGCAUAGUAUUUAGUUA | 0.00715 ± 0.0036
UCCUGGAUGAGCUAGCAUAGUAUUAAGUUA | 0.00417 ± 0.0024
UCCUGCUACAGCUUGCAAAGUAUUUAGUUA | 0.00686 ± 0.0019
UCCUGGUACAGCUUGCAUAGUAUCUUAGUUA | 0.00861 ± 0.0033
UCCUCCUACAGGUUGCAUAGUAAUUAGUUA | 0.00589 ± 0.0017
UCCUCGUACAGCUUGCAUAGUAUUUAGUUA | 0.0108 ± 0.0022
UCCUGGUACAGCUUGCAUAGUAUUUAGUAA | 0.00667 ± 0.0024
UCCUCCUACUGCUUGCAUUGUAUUUAGUUA | 0.00808 ± 0.0019
UCCUGGACCAGCUUGCAUAGUAUUUAGUUA | 0.00604 ± 0.0027
UCCUGGAUCAGGUUGCAUUGUAUUUAGUUA | 0.00671 ± 0.0024
UCCUGGAUCAGCUUGCUUAGUAUUUAGUUA | 0.0092 ± 0.0031
UCCUGGUACAGCUAGCUUAGUAUUUAGUUA | 0.00768 ± 0.0025

test system: EfPiwi piRISC loaded with L1MC piRNA (26 nt); assay: pre-steady-state target cleavage rate (min^-1); auxiliary factor: 500 nM Ephydatia muelleri Gtsf1; guide: L1MC piRNA 5'p-UAACUAAAUACUAUGCAAGCUGUAGG; MIWI and MILI are mouse PIWI proteins and EfPiwi is from a freshwater sponge; tags in brackets are library labels; higher = faster piRNA-guided slicing of the target; settings: not given
Summary of the method: as §1

Sequence | pre-steady-state target cleavage rate
UCCUGGAACAGCUUGCAUAGUAUUAGUUA | 0.00229 ± 0.0021
UCCUCGCUACAGCUUGCAUAGUAUUUAGUUA | 0.0505 ± 0.017
UCCUCCAACAGCUUGCUUAGUAUUUAGUUA | 0.0148 ± 0.0053
UCCUGGUACAGGUUGCUUAGUAUUUAGUUA | 0.00576 ± 0.003
UCCUGCUACAGGAAGCAUAGUAUUUAGUUA | 0.0127 ± 0.0035
UCCUGCUACAGCUUCAUAGUAUUUAGUUA | 0.00994 ± 0.0031
UCCUCCUACACUUGCAUAGUAUUUAGUUA | 0.049 ± 0.015
UCCUGCAACUGCUUGCAUAGUAUUUAGUUA | 0.0198 ± 0.0044
UCCUGCUUCAGCUUGCAUAGUAUUUAGUUA | 0.103 ± 0.025
UCCUCCUACAGCUUGCCUAGUAUUUAGUUA | 0.0514 ± 0.014
UCCUCGUACAGCUUGCAUAGUUUUUAGUUA | 0.0267 ± 0.0072
UCCUCGUACAGCUUGCUUAGUAUUUAGUUA | 0.0519 ± 0.012
UCCUGCAACAGCUUGCUUAGUAUUUAGUUA | 0.0143 ± 0.0036
UCCUGCUACAGCUUGCUUUGUAUUUAGUUA | 0.00538 ± 0.003
UCCUGGAACGAGCUUGCAUAGUAUUUAGUUA | 0.00926 ± 0.0022
UCCUGGAUCAGCUUGCAUAGUAUUUAGUUUA | 0.0394 ± 0.011
UCCUGGAUGUGCUUGCAUAGUAUUUAGUUUA | 0.00801 ± 0.0032
UCCUGGAACAGCUUGCAUAGUAUUUAAGUUA | 0.0138 ± 0.0052
UCCUGCAAGAGCUUGCAUAGUAUUUAGUUA | 0.0267 ± 0.0065
UCCUCCAACACCUUGCAUAGUAUUUAGUUA | 0.00954 ± 0.0038

Sequence | pre-steady-state target cleavage rate
UCCUGGAACUAGCUUGCAUAGUAUUUAGUUA | 0.0126 ± 0.0045
UCCUGCUACAGCUUGGAUUGUAUUUAGUUA | 0.00362 ± 0.002
UCCUGCUACAGCUUGCAUAGGUAUUUAGUUA | 0.00304 ± 0.0019
UCCUCCUACAGCGUGCAUAGUAUUUAGUUA | 0.1 ± 0.026
UCCUGGAACAGACUUGCAUAGUAUUUAGUUA | 0.0135 ± 0.0042
UCCUCCUACUCCUUGCAUAGUAUUUAGUAA | 0.00518 ± 0.0033
UCCUGCUACAGCGUUGCAUAGUAUUUAGUUA | 0.0103 ± 0.0024
UCCUGGAUGAGCCUGCAUAGUAUUUAGUUA | 0.032 ± 0.011
UCCUGGAUCACGCUUGCAUAGUAUUUAGUUA | 0.223 ± 0.05
UCCUGGAUGAGCUAGCAUAGUAUUAAGUUA | 0.00293 ± 0.0024
UCCUGCUACAGCUUGCAAAGUAUUUAGUUA | 0.00608 ± 0.0019
UCCUGGUACAGCUUGCAUAGUAUCUUAGUUA | 0.00588 ± 0.0027
UCCUCCUACAGGUUGCAUAGUAAUUAGUUA | 0.0115 ± 0.0031
UCCUCGUACAGCUUGCAUAGUAUUUAGUUA | 0.163 ± 0.036
UCCUGGUACAGCUUGCAUAGUAUUUAGUAA | 0.0108 ± 0.0041
UCCUCCUACUGCUUGCAUUGUAUUUAGUUA | 0.0605 ± 0.016
UCCUGGACCAGCUUGCAUAGUAUUUAGUUA | 0.159 ± 0.037
UCCUGGAUCAGGUUGCAUUGUAUUUAGUUA | 0.00567 ± 0.0021
UCCUGGAUCAGCUUGCUUAGUAUUUAGUUA | 0.0228 ± 0.0071
UCCUGGUACAGCUAGCUUAGUAUUUAGUUA | 0.00544 ± 0.0027
